Source: PubChem (several laboratories)
Mtb UGM inh – inhibitors of M. tuberculosis UDP-galactopyranose mutase. P9WIQ1. purified UGM, fluorescence polarization probe displacement. inhibition, % at 10 µM. actives 0.06% (n = 320,000). AID 504406; in the data active = inhibition above about 10%, passing the limit was not always enough
Target sequence (P9WIQ1 whole entry, looked up): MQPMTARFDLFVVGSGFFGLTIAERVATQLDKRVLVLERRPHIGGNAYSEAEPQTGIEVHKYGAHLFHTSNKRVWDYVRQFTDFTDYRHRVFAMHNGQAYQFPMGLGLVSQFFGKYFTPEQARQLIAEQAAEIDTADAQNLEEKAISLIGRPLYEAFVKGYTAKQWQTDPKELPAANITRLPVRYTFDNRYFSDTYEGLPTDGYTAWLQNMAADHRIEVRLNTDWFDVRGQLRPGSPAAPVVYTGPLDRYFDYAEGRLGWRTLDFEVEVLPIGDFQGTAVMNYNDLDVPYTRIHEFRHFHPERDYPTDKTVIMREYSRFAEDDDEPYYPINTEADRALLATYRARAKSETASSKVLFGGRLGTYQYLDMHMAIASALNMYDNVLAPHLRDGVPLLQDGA
ugtP null kill – compounds lethal to S. aureus RN4220 ugtP deletion mutant | OD600 growth, 16 h | growth inhibition, % (concentration not given with the values) | actives 0.54% (n = 330,000) | AID 1259309; in the data active = growth inhibition above about 68%;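 also: plate controls were untreated wells for no effect and antibiotic for full effect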
Mtb betalactam – beta-lactam sensitization of Mtb H37Rv. inhibition, % at 25 µM. M. tuberculosis H37Rv growth with meropenem, percent inhibition. actives 0.27% (n = 330,000). AID 434955; call rule not given here;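 also: growth measured after seven days incubation then overnight dye step; 0% = bacteria only wells and 100% = bacteria with antibiotic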
Mtb hypoxia rep – inhibitors of hypoxia-regulated fluorescent reporter in Mycobacterium tuberculosis; M. tuberculosis hypoxia-regulated fluorescent reporter, fluorescence; fluorescence inhibition, % (no concentration beside the values); actives 0.1% (n = 300,000); in the data active = fluorescence inhibition mostly above about 23%, no sharp cut-off; inactive = mostly below about 17%
Rv3671c protease – inhibits the M. tuberculosis serine protease Rv3671c; inhibition, % at 5.96 µM; actives 0.048% (n = 320,000); AID 2606; in the data active = inhibition above about 38%;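 also: extracellular domain of Rv3671c used as enzyme; 0% = enzyme with DMSO and 100% = no enzyme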
Sa RN4220 lethal – S. aureus RN4220 growth inhibition; OD600, 16 h; inhibition, % (test concentration not listed); actives 0.33% (n = 330,000); AID 1259311; in the data active = inhibition above about 85%;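 also: plate controls were untreated cells for no effect and reference antibiotic for full effect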
* hit, by the source's call; / = no result shown. Shown are actives, neighbours in structure and some others; about 0.68% of the full set was active somewhere.

SMILES	Mtb UGM inh	ugtP null kill	Mtb betalactam	Mtb hypoxia rep	Rv3671c protease	Sa RN4220 lethal
C=CCc1cc(C=O)cc(OCC)c1OCc1ccc(Cl)cc1	-1.4	99.3*	20.3	3.8	11.0	-17.1
O=C(NN=Cc1ccc([N+](=O)[O-])o1)c1cn2ccc3ccccc3c2n1	/	100.5*	/	11.4	/	52.8
CCC(C)Sc1cc(-c2nc3cc(C)ccn3c2NC2CCCCC2)ccc1OC (stereo not given)	/	4.4	95.0	7.8	9.6	0.3
O=[N+]([O-])c1c(NCCCO)cc(Sc2nc3ccccc3s2)c2nonc12	4.9	100.6*	96.4	20.8	-24.0	87.4*
Cc1cnc(C(=O)OCC(=O)Nc2cccc3ccccc23)cn1	1.1	3.7	-3.2	26.1*	-4.5	4.4
COc1cccc(N2CCN(C(=O)c3ccc(CS(=O)Cc4ccccc4Cl)o3)CC2)c1 (stereo not given)	-0.7	4.0	-2.6	-3.8	5.0	-2.6
Nc1c(C(=O)Nc2nc3ccccc3s2)sc2nc(-c3cccs3)ccc12	1.4	99.3*	8.1	8.0	-0.1	79.7
CC(=O)OC1C(Oc2c(O)c(C)c3c4c2C(C)CCC4C(C)CC3C=C(C)C)OCC(O)C1O (stereo not given)	/	-15.0	/	9.1	/	-7.8
CC1CCC(C(C)C)C(OC(=O)Cn2c(COc3ccccc3)[n+](C)c3ccccc32)C1 (stereo not given)	0.9	100.4*	98.7	/	-4.9	100.6*
COC(=O)C1=C(c2ccccc2)CC2CCC1N2C(=O)NCCS(C)=O (stereo not given)	/	-1.4	/	1.0	/	1.9
COc1ccc(C(=O)N2CCN(c3ccc(NC(=O)Cc4ccccc4)cc3)CC2)cc1	2.9	/	60.9	/	7.0	/
Cn1nc(C(F)(F)F)c(C=NOCc2c(Cl)cccc2Cl)c1Cl	/	92.6*	/	1.0	/	3.7
CNC[C@H](CC1CCCCC1)NC[C@H](CO)NCC1(c2ccccc2)CC1	-1.9	/	-9.9	/	-0.8	/
CC(CN1C(=O)C(=O)NCC1C)NC(=O)CC12CC3CC(CC(C3)C1)C2 (stereo not given)	/	1.8	/	2.5	/	4.8
COC(=O)C1=C(C(=O)OC)C2Nc3ccccc3[C@@]23CC(C(=O)OC)N(C(=O)c2ccc(Br)cc2)C3=N1 (stereo not given in full)	/	-2.6	/	-5.4	/	-2.8
CC1(C)S[C@@H]2[C@H](NC(=O)C(NC(=O)N3CCNC3=O)c3ccccc3)C(=O)N2[C@H]1C(=O)O (stereo not given in full)	0.1	100.4*	0.4	3.1	-6.9	100.5*
CN(C)c1ccc2nc3ccc(=[N+](C)C)cc-3sc2c1	4.6	-9.0	93.5	99.4*	-32.5	12.8
Cc1cc(NN=Cc2ccc(O)c(C)c2O)nc(-c2ccccc2O)n1	/	98.3*	/	5.2	/	99.4*
CCC(C)Sc1cc(-c2nc3ccccn3c2NC2CCCCC2)ccc1OC (stereo not given)	2.3	98.8*	99.5	5.7	10.2	100.1*
N=C1SC(c2ccccc2)C(=O)N1c1ncc(Cc2ccccc2Cl)s1 (stereo not given)	-0.6	89.9*	5.9	-10.1	-10.1	81.0
O=C(NCC1CCCO1)c1sc(=S)n2c1[nH]c(=O)c1ccc(C(=O)N3CCCCC3)cc12 (stereo not given)	-4.5	2.1	64.5	35.2*	-1.8	7.8
NC(N)=NN=Cc1ccc(OCc2ccccc2Cl)cc1	/	100.8*	/	10.9	/	100.3*
COc1cccc(Nc2nc(-c3ccccc3O)nc3ccccc23)c1	-1.2	-7.6	-4.4	-5.4	-51.7	-11.8
[O-][n+]1c2ccccc2c2n1CCN1CCOC21c1ccc(Cl)cc1 (stereo not given)	1.6	68.8	87.9	65.9*	-1.4	46.8
COc1ccc2nc3ccccc3nc2c1NC(=O)c1ccc(Cl)cc1Cl	36.5*	-16.5	-2.0	-8.6	5.2	4.7
SMILES	Mtb UGM inh	ugtP null kill	Mtb betalactam	Mtb hypoxia rep	Rv3671c protease	Sa RN4220 lethal
Nc1ccc(S(=O)(=O)Nc2ncccn2)cc1	0.0	9.1	2.1	14.9	-6.5	2.6
CC1=NN(c2ccc(C)cc2)C(=O)/C1=C/c1ccc(-c2cc([N+](=O)[O-])ccc2O)o1	/	85.0*	/	15.5	/	39.4
COc1ccc2c(c1)C(C)=CC(C)(C)N2S(=O)(=O)c1ccc(Br)cc1	-0.4	85.8*	-6.9	20.4	-8.2	-2.3
CC(C)CC(NC(=O)c1nc[nH]c1C(=O)NC(CCCCN)C(=O)OC(C)(C)C)C(=O)OC(C)(C)C (stereo not given)	/	-6.5	/	10.1	/	2.3
CN(CCCS(=O)(=O)[O-])c1ccc(/C=C/c2ccc3ccccc3[n+]2C)cc1	5.0	2.4	5.0	14.1	/	1.8
O=[N+]([O-])c1ccc2[nH]cc(S(=O)(=O)N3CCN(c4cccc(Cl)c4)CC3)c2c1	-0.9	90.3*	67.1	3.6	-6.2	99.5*
O=C(O)c1ccccc1C(=O)OCCCCOC(=O)c1ccccc1C(=O)O	10.8*	-3.1	8.6	0.1	1.9	0.1
O=C(O)C1=CCC(c2ccc(Cl)cc2)N(S(=O)(=O)c2ccc(Cl)cc2)C1c1cccc(Cl)c1 (stereo not given)	/	85.2	/	6.6	/	54.7
O=C(N/N=C/c1ccc([N+](=O)[O-])o1)c1ccc(NS(=O)(=O)c2cccs2)cc1	1.8	/	100.2	/	-5.5	/
CC(C)(C)c1cc(NCCCn2ccnc2)n2ncc(-c3ccccc3)c2n1	-1.3	85.5*	99.7	7.2	6.6	58.0
COc1cccc(N2CCN(C(=O)c3ccc(CS(=O)Cc4ccc(Cl)cc4)o3)CC2)c1 (stereo not given)	-2.5	91.9*	6.8	3.4	12.5	-6.8
CC(NC(=O)c1nc[nH]c1C(=O)NC(C)C(=O)OCc1ccccc1)C(=O)OCc1ccccc1 (stereo not given)	/	-5.4	/	4.4	/	7.5
COC(=O)C(CCSC)NC(=O)Cn1ccc(NC(=O)OCc2ccccc2)nc1=O (stereo not given)	/	-2.4	/	14.9	/	5.0
Nc1nc(SCC(=O)Nc2ccc(S(N)(=O)=O)cc2)n[nH]1	0.2	5.9	0.8	1.0	1.5	-0.8
CCc1nc(C)cn1S(=O)(=O)c1ccc([N+](=O)[O-])cc1	-0.4	94.3*	2.2	3.5	3.8	97.4*
COc1ccc(CC2CN3C(=NCC3Cc3ccccc3)N2CCNC(=O)c2ccc(C)c(Br)c2)cc1 (stereo not given)	/	10.5	/	16.2	/	13.8
CC1=CC(C#N)(C#N)C(C#N)(C#N)C(c2ccccc2)N1 (stereo not given)	-1.5	/	-0.4	/	42.9*	/
CCc1cccc2sc(N3CCN(C(=O)c4ccc([N+](=O)[O-])o4)CC3)nc12	-0.4	99.0*	99.9	/	-6.7	99.7*
CC(C)CC1CN=C(Nc2ccccc2)N1CCCC1CCCCC1 (stereo not given)	/	-35.4	/	-9.7	/	-0.9
COc1cc(Cc2cnc(N)nc2N)cc(OC)c1OC	1.3	99.8*	5.3	-0.6	0.0	98.4*
NCC1OC(C23CC4CC(CC(C4)C2)C3)Cc2c1ccc(O)c2O (stereo not given)	/	-16.8	/	3.8	/	4.4
Fc1cccc(C[n+]2csc3ccccc32)c1	0.7	95.5*	0.5	10.1	-6.6	42.9
O=[N+]([O-])c1ccc(-c2nc(Nc3cccc(O)c3)c3ccccc3n2)cc1	-0.8	82.7*	2.4	10.8	-61.4	84.9*
